Assay results from the supplement of paper PMC12669032.
A number with no mark means an inactive call.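 The calls were made as follows: active = AUC reduced over 20% with Padj below 0.05 in at least 2 of 3 replicates; inactive = otherwise.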

Columns and labels:
Assay in all cases: growth AUC relative to DMSO control (median of replicates) (fraction); higher = more growth (less inhibition), active = hit call of the paper
Conditions in all cases: 20 µM; 24 h
Akkermansia muciniphila = system: Akkermansia muciniphila
Outline: (§1)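 Three biological replicates, each grown on a separate day, were combined as a median for every value. In each, a gut bacterial monoculture in mGAM started at OD600 0.05 and grew anaerobically at 37 °C with 20 µM compound (1% DMSO), with OD600 read hourly over 24 h. Area under the growth curve was normalised against the plate median of solvent-only wells, or against row and column medians on the industrial chemical plate, after the minimum OD was set to 0.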

Bacteroides caccae = system: Bacteroides caccae
Outline: as §1

Bacteroides clarus = system: Bacteroides clarus
Outline: as §1

Bacteroides dorei = system: Bacteroides dorei
Outline: as §1

Bacteroides stercoris = system: Bacteroides stercoris
Outline: as §1

[1] = system: Bacteroides thetaiotaomicron
Outline: as §1

Bacteroides uniformis = system: Bacteroides uniformis
Outline: as §1

[2] = system: Bifidobacterium longum subsp. longum
Outline: as §1

Clostridium difficile = system: Clostridium difficile
Outline: as §1

Collinsella aerofaciens = system: Collinsella aerofaciens
Outline: as §1

Row | SMILES | growth AUC (Akkermansia muciniphila) | growth AUC (Bacteroides caccae) | growth AUC (Bacteroides clarus) | growth AUC (Bacteroides dorei) | growth AUC (Bacteroides stercoris) | growth AUC [1] | growth AUC (Bacteroides uniformis) | growth AUC [2] | growth AUC (Clostridium difficile) | growth AUC (Collinsella aerofaciens)
1 | O=C(O)[C@@H](S)[C@@H](S)C(=O)O | 1.14 | 1.01 | 1.05 | 1.01 | 1.17 | 1.04 | 1.04 | 1.02 | 1.01 | 1.02
2 | Br[C@@H]1CC[C@@H](Br)[C@@H](Br)CC[C@H](Br)[C@H](Br)CC[C@H]1Br | 1.04 | 0.941 | 1 | 0.985 | 1 | 0.978 | 0.977 | 0.979 | 1 | 0.815
3 | O=C(O)Cc1c[nH]c2ccccc12 | 0.904 | 0.973 | 0.976 | 1.03 | 1.02 | 0.98 | 1.01 | 1.01 | 1 | 0.984
4 | CCOC(=O)C(C)Oc1ccc(Oc2cnc3cc(Cl)ccc3n2)cc1 (stereo not given) | 1.01 | 0.978 | 0.953 | 0.942 | 1.01 | 0.992 | 0.932 | 1.06 | 1.03 | 1.02
5 | CNc1nc(NC(C)C)nc(SC)n1 | 0.806 | 1.04 | 0.972 | 0.989 | 0.913 | 1.01 | 0.957 | 0.862 | 1.01 | 0.986
6 | CC(C)(CO)C(O)(CCc1ccc(Cl)cc1)Cn1cncn1 (stereo not given) | 1.01 | 0.955 | 0.998 | 0.967 | 1.01 | 0.969 | 0.994 | 0.967 | 0.991 | 0.991
7 | O=C=NC1CCC(CC2CCC(N=C=O)CC2)CC1 (stereo not given) | 1.05 | 0.986 | 1.03 | 0.939 | 1.03 | 0.995 | 0.996 | 1.05 | 1.01 | 1.02
8 | COC(=O)Cc1cccc2ccccc12 | 1.01 | 1.01 | 0.989 | 0.965 | 1.07 | 0.995 | 1 | 1.02 | 1.01 | 0.96
9 | C/C=C/C(=O)Oc1c(C(C)CCCCCC)cc([N+](=O)[O-])cc1[N+](=O)[O-] (mixture of isomers) | 1 | 0.285 (active) | 0.0314 (active) | 0.0151 (active) | 0.0105 (active) | 0.569 (active) | 0.448 (active) | 0.289 (active) | 0.0443 (active) | 0.789 (active)
10 | COC1CCC2(CC1)NC(=O)C(O)(c1cc(C)ccc1C)C2=O (stereo not given) | 1 | 0.984 | 1.02 | 1.03 | 1.15 | 1.01 | 1.02 | 1.05 | 1.02 | 0.981
11 | Oc1cccc2ccccc12 | 1 | 1.04 | 1 | 0.987 | 0.943 | 0.993 | 0.976 | 0.999 | 0.98 | 0.959
12 | O=C(O)CNC(=O)c1cnccc1C(F)(F)F | 1.02 | 1 | 1.02 | 0.976 | 1.07 | 0.99 | 1.02 | 1.06 | 0.924 | 0.989
13 | CCNc1nc(NC(C)(C)C)nc(OC)n1 | 0.972 | 0.985 | 0.998 | 0.992 | 1.11 | 0.987 | 0.985 | 1.02 | 0.998 | 1.07
14 | CCOC(=O)NCCOc1ccc(Oc2ccccc2)cc1 | 0.87 | 0.934 | 0.928 | 0.854 | 0.968 | 0.891 | 0.958 | 0.914 | 0.98 | 0.984
15 | CCc1cccc(C)c1NC(C)C(=O)O (racemic) | 1.21 | 1.01 | 0.98 | 0.931 | 0.965 | 1.03 | 0.996 | 1.04 | 1.03 | 0.985
16 | CCc1ccc(C(c2ccc(CC)cc2)C(Cl)Cl)cc1 | 0.859 | 0.912 | 0.952 | 1.02 | 0.931 | 0.977 | 1.02 | 0.972 | 1.03 | 0.901
17 | CCCCCCCC/C=C\CCCCCCCCCCCC(=O)O | 1.05 | 1.01 | 1.02 | 0.995 | 1.01 | 1.02 | 1.01 | 0.902 | 1 | 0.983
18 | CCOc1ccc(NC(=O)OC(C)C)cc1OCC | 1.08 | 0.95 | 1.02 | 0.928 | 1.2 | 0.844 | 0.938 | 1.05 | 0.971 | 0.974
19 | CCOC(=O)Nc1cccc(OC(=O)Nc2cccc(C)c2)c1 | 1.05 | 0.951 | 0.948 | 0.882 | 0.932 | 0.979 | 1.02 | 1.02 | 0.966 | 0.901
20 | Cc1cccc(C)c1O | 1.02 | 1.04 | 0.987 | 1.01 | 1.03 | 1.02 | 1 | 0.946 | 1.03 | 1.02
21 | CCSC(=O)N(CC)CC | 1.01 | 0.998 | 0.991 | 1.01 | 1.1 | 1.03 | 1.01 | 0.929 | 0.982 | 0.982
22 | COC(=O)c1ccc(C)cc1C1=NC(C)(C(C)C)C(=O)N1 (racemic) | 1.03 | 1.01 | 0.971 | 0.975 | 0.863 | 0.976 | 1 | 1 | 0.972 | 0.957
23 | CC[N+](CC)(CC(=O)Nc1c(C)cccc1C)Cc1ccccc1.O=C([O-])c1ccccc1 | 1.24 | 0.992 | 1.05 | 1.04 | 1.11 | 0.999 | 0.993 | 0.98 | 1.04 | 1
24 | CCCCCCCC(=O)Oc1c(Br)cc(C#N)cc1Br | 1.06 | 0.934 | 0.959 | 1.04 | 0.842 | 1.04 | 0.983 | 1.06 | 1.02 | 0.971
25 | Oc1ccccc1 | 1.08 | 0.963 | 0.991 | 1.03 | 0.992 | 0.997 | 1.03 | 0.998 | 1.02 | 1
26 | CCSc1nc(NC(C)C)nc(NC(C)C)n1 | 0.919 | 1.01 | 0.923 | 0.983 | 0.88 | 0.863 | 0.948 | 0.984 | 1.03 | 0.995
27 | O=C(O)C1(C(=O)Nc2ccc(Cl)cc2Cl)CC1 | 1.06 | 1.06 | 0.956 | 1.05 | 1.1 | 1.03 | 1.04 | 0.998 | 1.01 | 1.01
28 | O=C(O)c1cccc2nnsc12 | 0.935 | 0.996 | 0.998 | 0.964 | 0.963 | 1.01 | 1.01 | 1.03 | 0.99 | 0.977
29 | Cc1cc(N(C)C)nc(Cl)n1 | 0.999 | 0.916 | 1.02 | 0.985 | 1.26 | 1.02 | 0.98 | 0.985 | 0.976 | 0.977
